Compound activity: PubChem BioAssay, National Center for Advancing Translational Sciences (NCATS)
Giardia killer: Small Molecules that selectively kill Giardia lamblia: qHTS; activity change, % at 7.66 µM, hits read low; 340,000 compounds, 0.15% hits; Giardia lamblia trophozoite viability; in the data active means activity change below about -80%; inconclusive means between about -30% and that limit;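 further: parasites exposed to compound for two days anaerobically before the ATP read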
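Luminescent ATP signal served as the viability read-out, measured 15-30 min after adding ATP detection reagent to trophozoites that had been incubated with compounds for 48 hrs at 37 deg C anaerobically at 100 cells/well.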
A549 viability: Nrf2 qHTS screen for inhibitors: counterscreen for cytotoxicity | A549 ARE-Fluc cells, CellTiter-Fluor viability, 18-24 h | Potency, µM (series often up to 46 µM), usual class: inhibitors | 390,000 compounds, 0.16% hits | AID 504648, 2011
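A549 ARE_Fluc cells in 5% FBS OPTI-MEM were exposed to compounds in concentration-response for 18-24 h at 37 deg C. Viability was read by CellTiter-Fluor fluorescence (Ex 405/Em 525) after 30 min, before the luciferase read.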
Anesthetic bind: qHTS Assay for Identification of Novel General Anesthetics; Ferritin light chain (Equus caballus), P02791; apoferritin/1-aminoanthracene competitive binding, fluorescence; Potency, µM (doses to about 77.5 µM), actives largely listed as inhibitors; 350,000 compounds, 0.074% hits; AID 485281, 2010; further: nearly all actives have a fitted effect of over 20% in size
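Horse-spleen apoferritin (10 uM) was mixed with 50% saturated 1-aminoanthracene in PBS, exposed to compounds for 10 min at room temperature, and read for fluorescence (ex 380 nm, em 535 nm). Competitive displacement was fitted with a four-parameter Hill equation.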
Nrf2 activator: qHTS of Nrf2 Activators. 410,000 compounds, 0.31% hits. Potency, µM (top dose mostly 46.1 µM), most hits filed as activators. AREc32 ARE-luciferase reporter (MCF7-derived line), luminescence, 24 h; further: nearly all actives have a fitted effect of over 65% in size
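ARE-driven firefly luciferase activity in AREc32 cells measured after a 24 hr compound exposure at 37 deg C, using Steady-Glo reagent and a 30 min room-temperature hold.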
IDH1 R132H inh: qHTS for Inhibitors of mutant isocitrate dehydrogenase 1 (IDH1): qHTS; Potency, µM (series often up to 76.6 µM), actives largely listed as inhibitors; 390,000 compounds, 0.093% hits; AID 602179, 2012; IDH1-R132H enzyme, NADPH consumption, diaphorase/resazurin fluorescence; further: nearly all actives have a fitted effect of over 65% in size
Target sequence (O75874 whole entry R132H, stated change not applied): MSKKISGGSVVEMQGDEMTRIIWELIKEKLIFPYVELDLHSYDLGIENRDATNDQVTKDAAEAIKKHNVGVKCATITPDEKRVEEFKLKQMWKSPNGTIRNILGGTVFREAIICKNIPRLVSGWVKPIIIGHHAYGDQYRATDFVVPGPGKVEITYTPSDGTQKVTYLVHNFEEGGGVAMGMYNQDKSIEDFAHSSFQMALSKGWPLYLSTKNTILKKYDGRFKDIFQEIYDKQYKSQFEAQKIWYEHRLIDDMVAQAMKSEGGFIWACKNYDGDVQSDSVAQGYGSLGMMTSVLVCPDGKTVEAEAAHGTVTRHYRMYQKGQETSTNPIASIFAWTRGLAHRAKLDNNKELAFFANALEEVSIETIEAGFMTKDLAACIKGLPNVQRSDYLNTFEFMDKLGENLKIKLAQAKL
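IDH1-R132H (0.5 ug/mL dispensed) in pH 7.5 Tris buffer was preincubated 30 min with compound, then given a substrate mix of 0.016 mM NADPH and 2 mM alpha-KG for 80 min at room temperature; remaining NADPH was read by diaphorase/resazurin fluorescence.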
Nrf2 inh: Nrf2 qHTS screen for inhibitors | A549 ARE-Fluc reporter, luciferase luminescence, 18-24 h | Potency, µM (highest dose often 46 µM), most hits filed as inhibitors | 360,000 compounds, 2.1% hits | AID 504444, 2011; further: nearly all actives have a fitted effect of over 60% in size
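Cells were seeded and rested 2 h, then exposed to compounds for 18-24 h. CellTiter-Fluor was read first as a viability measure. BugLite was added 15 min before the final luminescent read of ARE-luciferase activity in A549 cells.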
IDH1 autofl: qHTS for Inhibitors of mutant isocitrate dehydrogenase 1 (IDH1): Cherrypicks Autofluorescence Interference | shares compounds with IDH1 R132H inh | Resorufin detection reagent fluorescence interference, cell-free | inhibition of signal, % at 51.2 µM | 750 tested, under 10 active
IDH1 WT: qHTS for Inhibitors of mutant isocitrate dehydrogenase 1 (IDH1): Cherrypicks in WT IDH1. 750 compounds, 9% hits. WT IDH1 enzyme, NADPH diaphorase/resazurin fluorescence. shares compounds with IDH1 R132H inh. Potency, µM (doses to about 115 µM), hits mostly inhibitors. AID 623995, 2012; further: nearly all actives have a fitted effect of over 55% in size
IDH1 R132H conf: qHTS for Inhibitors of mutant isocitrate dehydrogenase 1 (IDH1): Confirmation of Cherrypicks. shares compounds with IDH1 R132H inh. IDH1 R132H enzyme, NADPH diaphorase/resazurin fluorescence. Potency, µM (titrated, usually from 76.6 µM), actives largely listed as inhibitors. 750 compounds, 83% hits. AID 624002, 2012; further: nearly all actives have a fitted effect of over 50% in size
Calls only; - = inactive; ? = inconclusive; . = no result given. A selection follows. Unless noted, the call rests on the fitted dose curve; in most records, active means well fitted curve in the direction sought with a large enough effect; inconclusive means small, poorly fitted or top-dose-only effect, or another doubt; inactive means no such curve, though single readings can be large; an effect the other way counts as inactive or inconclusive.

SMILES	Giardia killer	A549 viability	Anesthetic bind	Nrf2 activator	IDH1 R132H inh	Nrf2 inh	IDH1 autofl	IDH1 WT	IDH1 R132H conf
CC(C)(C)c1ccc(Cn2cnc(-c3ccc([N+](=O)[O-])cc3)c2)cc1	-	?	?	-	-	?	.	.	.
COc1ccc(-c2cc(-c3nnc(COC(=O)c4ccc(O)cc4)o3)c3ccccc3n2)cc1OC	-	-	-	-	?	-	-	-	?
O=C(NCC1COc2ccccc2O1)c1c[nH]c2ccc(S(=O)(=O)N3CCOCC3)cc2c1=O (stereo unspecified)	-	-	-	-	?	-	-	-	-
CCOC(=O)c1ccc(NC(=O)CCCn2c(=O)c3cccn3c3cccnc32)cc1	.	-	-	-	-	?	.	.	.
Clc1ccccc1-c1nnc(COc2ccccc2)o1	.	-	-	-	-	?	.	.	.
